Structures are written as SMILES. Compounds without any hit were thinned out: in the full panel of roughly 83,000, 20% have a hit.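 Step 1: grow cells in 96-well plates. Step 2: add test compound at a single concentration. Step 3: incubate 48 h. Step 4: record percent growth.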 Values without a mark were called inactive. Activity calls are given as the source filed them. Rule for the calls: active = growth percent below 10; inactive = the rest.

Holding throughout (experiment): NCI-60 one-dose screen, 48 h (100 = growth as untreated, 0 = no growth, -100 = all killed)
The subject of one assay is NCI-H23 lung. The following applies: 10 µM unless noted.
In a further assay the test system is NCI-H226 lung. The following applies: 10 µM unless noted.
Another assay concerns NCI-H322M lung. The note with it: 10 µM unless noted.
In a further assay the test system is HOP-62 NSCLC. The note with it: 10 µM unless noted.
The next assay has as its system NCI-H460 lung. The note with it: 10 µM unless noted.
The next assay relates to HOP-92 NSCLC. The following applies: 10 µM unless noted.
The test system of the next assay is NCI-H522 lung. The following applies: 10 µM unless noted.
In another assay the test system is A549/ATCC NSCLC. The note with it: 10 µM unless noted.
For the next assay, the system named is 786-0 renal. The following applies: 10 µM unless noted.
In the next assay the test system is COLO 205 colon. The following applies: 10 µM unless noted.
The test system of another assay is DU-145 prostate. The following applies: 10 µM unless noted.
In another assay the test system is K-562 leukemia. The following applies: 10 µM unless noted.
Another assay concerns MALME-3M melanoma. The note with it: 10 µM unless noted.
In the next assay the test system is MDA-MB-231 breast. The note with it: 10 µM unless noted.
In another assay the test system is RXF 393 renal. The following applies: 10 µM unless noted.
The next assay relates to SF-268 CNS. The following applies: 10 µM unless noted.
Another assay relates to SF-295 CNS. The note with it: 10 µM unless noted.
In the next assay the test system is SF-539 CNS. The following applies: 10 µM unless noted.
In a further assay the test system is UACC-257 melanoma. The note with it: 10 µM.
Another assay relates to M14 melanoma. The note with it: 10 µM unless noted.

For the compound `O=C1c2c(c3c4cc(Br)ccc4[nH]c3c3ccc4ccccc4c23)C(=O)N1CCN1CCNCC1`, the growth is 77.1% in the assay on NCI-H23 lung; 87.6% in the assay on NCI-H226 lung; 95.6% in the assay with NCI-H322M lung; 60.9% with HOP-62 NSCLC; 36.5% in the assay on NCI-H460 lung; 82.5% in the assay with HOP-92 NSCLC. The growth is 74.3% with NCI-H522 lung; 54.4% with A549/ATCC NSCLC; 76.5% with 786-0 renal; 86.5% in the assay on COLO 205 colon; 72.1% with DU-145 prostate; -25.7% (active) with K-562 leukemia. Moreover, the growth with MALME-3M melanoma was 80.5%; in the assay on MDA-MB-231 breast, 84.1%; in the assay with RXF 393 renal, 82.8%; in the assay with SF-268 CNS it was 72.7%; in the assay with SF-295 CNS it was 73.6%; in the assay on SF-539 CNS it was 87.1%. The figures for the growth in the assay with UACC-257 melanoma and in the assay with M14 melanoma were 98.3% and 87.6%, respectively.
As to `CCN(CC)CCCC(C)NCC(=O)NC(c1ccc2c(c1)OCO2)c1cc(Cl)c2cccnc2c1O` (stereo not given), the growth with NCI-H23 lung is 41.7%; in the assay on NCI-H226 lung, 41.2%; with NCI-H322M lung it was 35.2%; in the assay on HOP-62 NSCLC it was 21.6%; in the assay on NCI-H460 lung, 8.77% (active); in the assay on HOP-92 NSCLC it was 35.9%. Besides, the growth in the assay with NCI-H522 lung is 37.4%; in the assay with A549/ATCC NSCLC it was 24.1%; in the assay with 786-0 renal it was 7.03% (active); in the assay with COLO 205 colon, 17.6%; in the assay with DU-145 prostate, 44.2%; with K-562 leukemia it was 10.6%. In addition, the growth in the assay on MALME-3M melanoma was 5.27% (active); with MDA-MB-231 breast, 35.5%; in the assay with RXF 393 renal, 67.5%; in the assay on SF-268 CNS it was 22.7%; with SF-295 CNS it was -53.3% (active); with SF-539 CNS it was 6.63% (active). Also, the growth was 76.6% with UACC-257 melanoma and -9.39% (active) with M14 melanoma.
Take `Cn1cc(-c2nnc(N)nc2-c2cn(C)c3ccc(F)cc23)c2cc(F)ccc21`: the growth in the assay with NCI-H23 lung is 101%; in the assay on NCI-H226 lung it was 97.4%; with NCI-H322M lung, 101%; in the assay with HOP-62 NSCLC, 90.7%; in the assay with NCI-H460 lung, 102%; with HOP-92 NSCLC, 116%. Also, the growth is 73.2% with NCI-H522 lung; 77.2% in the assay with A549/ATCC NSCLC; 86.1% in the assay on 786-0 renal; 107% in the assay with COLO 205 colon; 95.6% in the assay on DU-145 prostate; 101% in the assay with K-562 leukemia. Further, the growth in the assay on MALME-3M melanoma is 107%; with MDA-MB-231 breast, 94.6%; in the assay with RXF 393 renal it was 104%; with SF-268 CNS, 78.5%; in the assay with SF-295 CNS, 113%; in the assay on SF-539 CNS, 96.4%. In addition, the growth with UACC-257 melanoma and in the assay on M14 melanoma was 101% in each case.
For `C/C=C/C=C1\C[C@H]2CO[C@H](O2)C1=O`, the growth was 93.9% with NCI-H23 lung; 94.9% with NCI-H226 lung; 93.7% with NCI-H322M lung; 96.9% in the assay on HOP-62 NSCLC; 104% with NCI-H460 lung; 96.4% with HOP-92 NSCLC. In addition, the growth with NCI-H522 lung is 95.6%; with A549/ATCC NSCLC, 98.2%; in the assay with 786-0 renal it was 102%; in the assay on COLO 205 colon, 117%; in the assay with DU-145 prostate it was 106%; in the assay on K-562 leukemia it was 56.8%. Also, the growth is 102% with MALME-3M melanoma; 105% in the assay on MDA-MB-231 breast; 104% in the assay with RXF 393 renal; 105% in the assay with SF-268 CNS; 106% in the assay on SF-295 CNS; 102% in the assay on SF-539 CNS. Also, the values for the growth in the assay on UACC-257 melanoma and with M14 melanoma were 90.8% and 85.4%, respectively.
For the compound `C=C(C)[C@@H]1CC[C@]2(COS(C)(=O)=O)CC[C@]3(C)[C@H](CC[C@@H]4[C@@]5(C)CCCNC(C)(C)[C@@H]5CC[C@]43C)[C@@H]12`, the growth in the assay on NCI-H23 lung is 82%; in the assay on NCI-H226 lung it was 86.5%; with NCI-H322M lung, 94.7%; in the assay with HOP-62 NSCLC, 101%; with NCI-H460 lung, 13.5%; in the assay with HOP-92 NSCLC, 76.4%. The growth was 85.4% in the assay on NCI-H522 lung; 54.2% in the assay on A549/ATCC NSCLC; 91.5% in the assay on 786-0 renal; 0.735% (active) in the assay with COLO 205 colon; 42.1% in the assay on DU-145 prostate; 1.12% (active) in the assay with K-562 leukemia. Besides, the growth in the assay on MALME-3M melanoma was 97%; in the assay on MDA-MB-231 breast it was 91.6%; in the assay on RXF 393 renal, 85.3%; in the assay on SF-268 CNS, 106%; in the assay on SF-295 CNS, -40.1% (active); with SF-539 CNS, 84.9%. Further, the growth is 107% with UACC-257 melanoma and 84% in the assay on M14 melanoma.
In the case of `CC(=O)C1=NN(c2ccc(Cl)cc2)C(=O)CN1C`, the growth in the assay with NCI-H23 lung was 94.9%; with NCI-H226 lung, 105%; with NCI-H322M lung, 101%; with HOP-62 NSCLC it was 103%; with NCI-H460 lung it was 108%; in the assay on HOP-92 NSCLC, 107%. The growth is 95.6% in the assay with NCI-H522 lung; 96.2% in the assay on A549/ATCC NSCLC; 91.2% in the assay with 786-0 renal; 106% in the assay with COLO 205 colon; 107% with DU-145 prostate; 114% in the assay with K-562 leukemia. The growth with MALME-3M melanoma is 107%; in the assay on MDA-MB-231 breast, 105%; in the assay on RXF 393 renal it was 121%; in the assay on SF-268 CNS it was 108%; in the assay on SF-295 CNS, 95.5%; in the assay with SF-539 CNS, 97.8%. Moreover, the growth in the assay on UACC-257 melanoma and with M14 melanoma was 101% in each case.
For `CC(C)(C)n1nnnc1C(Nc1nccs1)c1cc2cccc3ccc4cccc1c4c32` (stereo not given), the growth is 100% in the assay with NCI-H23 lung; -13% (active) in the assay on NCI-H226 lung; 95.5% in the assay on NCI-H322M lung; 84.9% with HOP-62 NSCLC; 99.8% with NCI-H460 lung; 103% in the assay on HOP-92 NSCLC. Moreover, the growth was 100% in the assay on NCI-H522 lung; 108% in the assay on A549/ATCC NSCLC; 107% in the assay on 786-0 renal; 104% in the assay with COLO 205 colon; 107% with DU-145 prostate; 102% with K-562 leukemia. In addition, the growth was 97% in the assay with MALME-3M melanoma; 99.3% in the assay with MDA-MB-231 breast; 92.1% in the assay with RXF 393 renal; 100% in the assay with SF-268 CNS; 93.1% in the assay with SF-295 CNS; 92.9% with SF-539 CNS. The growth in the assay on UACC-257 melanoma was 100%; in the assay on M14 melanoma, 106%.

These data come from PubChem BioAssay (NCI).
